Experimental data from article PMC4336329 (PLoS ONE, 2015).
Among all 310,000 compounds or so, about 14,000 (4.5%) showed an effect of 50% or more. Effects have a minus sign here. The entries come from a sample that favours strong results as a whole.
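Note: peak tail current of the secondary pulse compared with the same well before compound.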

The compounds below were run against human ether-à-go-go-related gene (hERG) potassium channel (human, UniProt Q12809) (assay: primary screen, population patch clamp on CHO cells stably expressing hERG; higher = less effect of the substance).
Sequence of human ether-à-go-go-related gene (hERG) potassium channel (Q12809 whole entry, looked up): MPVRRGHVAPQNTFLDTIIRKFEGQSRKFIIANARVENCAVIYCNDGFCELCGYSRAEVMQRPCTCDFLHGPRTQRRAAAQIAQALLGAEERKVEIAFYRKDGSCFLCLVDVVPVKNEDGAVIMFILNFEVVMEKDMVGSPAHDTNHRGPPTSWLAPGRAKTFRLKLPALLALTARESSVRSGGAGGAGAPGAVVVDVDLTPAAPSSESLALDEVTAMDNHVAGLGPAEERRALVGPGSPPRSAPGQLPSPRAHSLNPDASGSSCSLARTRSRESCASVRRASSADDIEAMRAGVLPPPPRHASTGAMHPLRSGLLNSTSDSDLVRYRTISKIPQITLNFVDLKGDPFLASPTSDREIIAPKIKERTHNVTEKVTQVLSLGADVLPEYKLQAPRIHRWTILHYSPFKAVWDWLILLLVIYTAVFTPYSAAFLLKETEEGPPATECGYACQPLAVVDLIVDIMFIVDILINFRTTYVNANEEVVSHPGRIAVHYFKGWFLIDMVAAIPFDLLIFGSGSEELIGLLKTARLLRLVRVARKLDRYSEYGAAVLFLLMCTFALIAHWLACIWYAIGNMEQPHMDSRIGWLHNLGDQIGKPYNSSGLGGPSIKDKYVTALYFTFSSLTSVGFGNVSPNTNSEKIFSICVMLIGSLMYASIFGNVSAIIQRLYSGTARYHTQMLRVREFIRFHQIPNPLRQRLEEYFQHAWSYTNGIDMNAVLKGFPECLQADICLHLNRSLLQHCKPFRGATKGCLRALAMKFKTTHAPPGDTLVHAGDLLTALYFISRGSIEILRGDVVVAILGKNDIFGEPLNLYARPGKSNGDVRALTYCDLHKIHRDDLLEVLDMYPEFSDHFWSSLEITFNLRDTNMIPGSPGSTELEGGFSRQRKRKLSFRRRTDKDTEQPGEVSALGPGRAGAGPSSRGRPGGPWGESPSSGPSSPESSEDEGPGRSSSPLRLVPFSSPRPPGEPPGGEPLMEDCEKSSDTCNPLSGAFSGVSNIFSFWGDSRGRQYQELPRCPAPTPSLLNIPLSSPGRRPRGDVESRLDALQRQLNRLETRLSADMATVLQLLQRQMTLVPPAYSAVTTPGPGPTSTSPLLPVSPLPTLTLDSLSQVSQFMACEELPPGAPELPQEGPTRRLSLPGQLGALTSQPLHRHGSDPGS
In the case of `CC(C)(C)OC(=O)CNC(=O)c1[nH]cnc1C(=O)NC1CCN(C(=O)OC(C)(C)C)CC1`, the “hERG current change (%, negative = inhibition) at 10uM” value is reported as -2.67%.
In the case of `CCC1(c2ccccc2)NC(=O)N(CC(=O)Nc2ccccc2N2CCCCC2)C1=O` (centres unmarked), the “hERG current change (%, negative = inhibition) at 10uM” value is reported as -15.8%.
With `CCN(CC)CC(=O)N1CCCC(N2CCN(c3cccc(C(F)(F)F)c3)CC2)C1` (centres unmarked) the “hERG current change (%, negative = inhibition) at 10uM” value was -10.5%.
For `CC(C)[C@H](NC(=O)OCc1ccccc1)C(=O)OCC(=O)N1CCN(c2ccccc2)CC1`, the “hERG current change (%, negative = inhibition) at 10uM” value was -58.3%.
`Cc1cc(C(=O)N2CCCC(N3CCN(c4cccc(C(F)(F)F)c4)CC3)C2)n[nH]1` (centres unmarked) was tested, and the “hERG current change (%, negative = inhibition) at 10uM” value was -53.2%.
In the case of `CCCCN(C)C(=O)C1CCN(CCCc2ccccc2)CC1.O=C(O)C(=O)O`, the “hERG current change (%, negative = inhibition) at 10uM” value is reported as -73.4%.
`O=C1c2ccccc2C(=O)C1c1ccc2ccccc2n1` was tested, and the “hERG current change (%, negative = inhibition) at 10uM” value was -13.4%.
For `Cc1ccc(S(=O)(=O)N2CCCCC2)cc1NC(=O)CSc1ccc2c(c1)OCCO2`, the “hERG current change (%, negative = inhibition) at 10uM” value was -9.32%.
`COC(=O)C1=C(C)N(C)C(=O)NC1c1ccccc1` (centres unmarked) was tested, and the “hERG current change (%, negative = inhibition) at 10uM” value was -5.95%.
For `CC1CCN(c2ccc3nnc(CCC(=O)NCCCOC(C)C)n3n2)CC1`, the “hERG current change (%, negative = inhibition) at 10uM” value was 2.68%.
With `CO/N=C/c1ccc(N2CCN(C(=O)c3cccc(C(F)(F)F)c3)CC2)c([N+](=O)[O-])c1` the “hERG current change (%, negative = inhibition) at 10uM” value was -43.5%.
For `O=C(N/N=C/c1cn(-c2ccccc2)nc1-c1cccnc1)c1cccnc1`, the “hERG current change (%, negative = inhibition) at 10uM” value was -50.3%.
With `Cc1cc(Br)ccc1OCCCCNCCO.O=C(O)C(=O)O` the “hERG current change (%, negative = inhibition) at 10uM” value was -28.1%.
With `CCOC(=O)N1CCC(NC(=O)CCC(=O)c2ccccc2)CC1` the “hERG current change (%, negative = inhibition) at 10uM” value was 10.8%.
With `Cl.OC(COCC1COc2ccccc2O1)CN1CCN(c2ccc(F)cc2)CC1` (centres unmarked) the “hERG current change (%, negative = inhibition) at 10uM” value was -79.3%.
With `Cc1ccc(OCC(O)Cn2c(N3CCCCC3)nc3c2c(=O)[nH]c(=O)n3C)cc1` (centres unmarked) the “hERG current change (%, negative = inhibition) at 10uM” value was 9.46%.
For `Cc1ccc(S(=O)(=O)N(C)C)cc1NC(=O)COC(=O)C1CC1`, the “hERG current change (%, negative = inhibition) at 10uM” value was 16.2%.
With `Cc1cccn2c(=O)c3cc(C(=O)NCCc4ccccc4)c(=N)n(CCCn4ccnc4)c3nc12` the “hERG current change (%, negative = inhibition) at 10uM” value was -74.4%.
`CCC(C)[C@H](NC(=O)N1CC(=O)Nc2ccccc21)C(=O)N[C@H](C(=O)O)c1ccccc1` (some centres unmarked) was tested, and the “hERG current change (%, negative = inhibition) at 10uM” value was 7.19%.
In the case of `Cc1ccc(S(=O)(=O)N2CCCCC2)cc1C(=O)NCCc1ccccc1`, the “hERG current change (%, negative = inhibition) at 10uM” value is reported as 11.2%.
With `Cc1cc(C(=O)Nc2ccc(S(=O)(=O)N3CCCC3)cc2)no1` the “hERG current change (%, negative = inhibition) at 10uM” value was 23.6%.
`Cn1c(SCc2ccccc2Cl)nc(C(F)(F)F)cc1=O` was tested, and the “hERG current change (%, negative = inhibition) at 10uM” value was 1.65%.
In the case of `CCN(c1ccc(F)cc1)S(=O)(=O)c1cccc2nsnc12`, the “hERG current change (%, negative = inhibition) at 10uM” value is reported as 2.4%.
With `Cc1sc2nc(CN3CCOCC3)nc(N3CCOCC3)c2c1C.O=C(O)C(=O)O` the “hERG current change (%, negative = inhibition) at 10uM” value was -10.8%.
`O=C(NC1CC2CCCC(C1)N2C(=O)Nc1ccccc1)c1ccncc1` (centres unmarked) was tested, and the “hERG current change (%, negative = inhibition) at 10uM” value was 0.052%.
For `CCn1c(COc2ccc3c(c2)CCCC3)nnc1SCC(=O)Nc1ccc(C(=O)OC)cc1`, the “hERG current change (%, negative = inhibition) at 10uM” value was 5.43%.
`O=C(NCc1ccco1)c1ccc(N2CCCC2=O)cc1` was tested, and the “hERG current change (%, negative = inhibition) at 10uM” value was 4.3%.
With `O=C1C2CCCCN2C(=O)N1CCCCN1CCN(c2cccc(Br)c2)CC1` (centres unmarked) the “hERG current change (%, negative = inhibition) at 10uM” value was -61.4%.
In the case of `COc1cccc(C(=O)C2CCCN(Cc3cn(C)nc3-c3ccccc3)C2)c1` (centres unmarked), the “hERG current change (%, negative = inhibition) at 10uM” value is reported as -68.8%.
`CCOc1ccc(C(C(=O)NC2CCCCC2)N(CCOC)C(=O)c2snc(C(N)=O)c2N)cc1` (centres unmarked) was tested, and the “hERG current change (%, negative = inhibition) at 10uM” value was -47.5%.
With `CCN(C(=O)COC(=O)c1ccccc1Nc1cccc(C)c1C)C1CCS(=O)(=O)C1` (centres unmarked) the “hERG current change (%, negative = inhibition) at 10uM” value was 2.59%.
With `O=C(NNc1cc(Cl)ccc1Cl)c1cccs1` the “hERG current change (%, negative = inhibition) at 10uM” value was 7.63%.
`CCOC(=O)c1c(NC(=O)C(C)N2CCN(S(=O)(=O)c3cccs3)CC2)sc2c1CCC(C)C2` (centres unmarked) was tested, and the “hERG current change (%, negative = inhibition) at 10uM” value was 6.72%.
In the case of `COCCn1c(SCCN2CCOCC2)nc2c1c(=O)[nH]c(=O)n2C`, the “hERG current change (%, negative = inhibition) at 10uM” value is reported as 14.2%.
`COc1ccc(Cl)cc1NC(=O)CN1CCCCCC1` was tested, and the “hERG current change (%, negative = inhibition) at 10uM” value was -8.36%.
`CCCCCOC(=O)C1=C(C)NC(=O)NC1c1ccc(OC)cc1` (centres unmarked) was tested, and the “hERG current change (%, negative = inhibition) at 10uM” value was 5.95%.
`CCN(Cc1nc2ccccc2c(=O)[nH]1)Cc1cc(=O)oc2cc(C)c(C)cc12` was tested, and the “hERG current change (%, negative = inhibition) at 10uM” value was -41.4%.
With `COc1ccc(C(=O)/C=C/N(C)C)cc1OC` the “hERG current change (%, negative = inhibition) at 10uM” value was 7.92%.
With `CCN(CC)CCn1c(=S)[nH]c2cc(C(=O)N3CC(C)CC(C)C3)ccc2c1=O` (centres unmarked) the “hERG current change (%, negative = inhibition) at 10uM” value was -14.7%.
For `Cc1ccccc1/C=N\NC(=O)c1ccccc1-n1cccc1`, the “hERG current change (%, negative = inhibition) at 10uM” value was 18.5%.
`c1ccc2sc(C3CCN(Cc4nnnn4Cc4ccc5c(c4)OCO5)CC3)nc2c1` was tested, and the “hERG current change (%, negative = inhibition) at 10uM” value was -8.73%.
For `O=C(CSc1nnc(SCc2ccc(F)cc2)s1)Nc1ccc(C(=O)O)cc1`, the “hERG current change (%, negative = inhibition) at 10uM” value was 18.6%.
In the case of `C[N+]1(CCC(C(N)=O)(c2ccccc2)c2ccccc2)CCCCC1.[Br-]`, the “hERG current change (%, negative = inhibition) at 10uM” value is reported as 10.7%.
For `CCCn1ncc([C@@H]2C[C@H]3CN(Cc4cccc(Cl)c4)C(=O)[C@]34CCCN24)c1C`, the “hERG current change (%, negative = inhibition) at 10uM” value was -43.6%.
`COc1ccc(C(=O)/C=C/c2cccc(OCc3ccccc3)c2)cc1CSCC(=O)O` was tested, and the “hERG current change (%, negative = inhibition) at 10uM” value was 7.09%.
With `CCOc1cc(C(=O)O/N=C(\N)c2ccc([N+](=O)[O-])cc2)cc(OCC)c1OCC` the “hERG current change (%, negative = inhibition) at 10uM” value was -16%.
`COc1ccc(Cl)cc1NC(=O)CN1CCN(Cc2ccccc2)CC1` was tested, and the “hERG current change (%, negative = inhibition) at 10uM” value was -68.9%.
For `Cc1ccccc1NC(=O)CC1c2ccccc2CC(C)(C)N1C` (centres unmarked), the “hERG current change (%, negative = inhibition) at 10uM” value was 4.03%.
For `COc1ccc(CN2C(=O)c3cccnc3C2=O)cc1S(=O)(=O)N1CCOc2ccc(C)cc21`, the “hERG current change (%, negative = inhibition) at 10uM” value was -11.6%.
`CCN1CCN(C(CNS(=O)(=O)c2cccs2)c2cccnc2)CC1` (centres unmarked) was tested, and the “hERG current change (%, negative = inhibition) at 10uM” value was -61.4%.
